# Data reported in PubChem BioAssay (NCATS).
# Inconclusive results are not listed. A call without a number means that no potency is given here. The source made the active and inactive calls. Calls come from the whole dose curve; as a rule, active = well fitted activation curve with a large enough effect; inconclusive = small, poorly fitted or top-dose-only effect; inactive = flat fitted curve, though single readings scatter.
# Test: Cellular Toxicity (caspase-3) H-4-II-E (AID 663);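 for caspase-3 activation: cells exposed to compound for 16 hr before readout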
# Settings: H-4-II-E rat hepatoma; Potency: caspase-3 activation; series mostly up to 92.2 µM
# From the text: NIH Chemical Genomics Center [NCGC]
# NIH Molecular Libraries Screening Centers Network [MLSCN]
# National Institutes of Environmental Health Sciences [NIEHS]
# National Toxicology Program [NTP]
# We have developed a 1536-well cell-based assay for quantitative high throughput screening (qHTS) against a number of cell lines to determine in vitro caspase 3/7 of small molecules. This particular assay uses the H-4-II-E cell line which is derived from rat hepatoma.
# NCGC Assay Protocol Summary:
# The Caspase-Glo 3/7 assay (Promega) is a homogeneous method to measure caspase-3 and caspase-7 activities in cultured cells. The quantitation of caspase 3/7 activity is based on the cleavage of a peptide-aminoluciferin substrate. After caspase cleaves the substrate the free aminoluciferin is liberated and serves as the substrate of luciferase, which generates the light. The luminescent signal is proportional to amount of caspase 3/7 activity present.
# Using the Caspase-Glo 3/7 assay, the amount of caspase 3/7 activity was measured in the H-4-II-E cell line with complete culture medium following compound treatment for 16 hours. The assay was performed in opaque white 1536-well plates. In the screen, tamoxifen and doxorubicin were used as positive controls. Library compounds were measured for their ability to cause the activation of caspase 3/7 in the cell line, as reflected by an increase in luminescence signal, in a concentration-dependent manner. Data were normalized to the controls for basal activity (DMSO only) and 100% stimulation (100 uM tamoxifen). AC50 values were determined from concentration-response data modeled with the standard Hill equation.
# qHTS protocol for caspase 3/7 assay in H-4-II-E cells
# [Step] [Parameter] [Value] [Description]
# 1. Reagent; 5 uL; 1500 H-4-II-E cells/well
# 2. Time; 5 hr; 37 °C incubation
# 4. Controls; 23 nL; Tamoxifen 0.23 uM to 100 uM & Doxorubicin 7.0 pM to 100 uM
# 5. Time; 16 hr; 37 °C incubation
# 6. Reagent; 5 uL; Caspase-Glo 3/7 reagent
# 7. Time; 20 min; Room Temperature
# 8. Detection; Luminescence; Viewlux plate reader
# Keywords: caspase 3/7, apoptosis, H-4-II-E cell line, luminescence, NTPHTS, NTPHTS_NCGC, NIEHS, EPA, DSSTox, MLSMR, MLSCN, NIH Roadmap, qHTS, NCGC
# Potency is the fitted concentration of half-maximal effect.
row,Compound,Potency
1,CC(=O)OC/C=C(\C)CCC=C(C)C,inactive
2,O=NO,inactive
3,NC1=NC(S)C2N=CN=C2N1 (stereo not given),2.51 µM (active)
4,O=S(=O)(O)c1ccccc1,inactive
5,COC(=O)c1ccc(C)cc1,inactive
6,CCO,inactive
7,c1ccc2c(c1)c1cccc3ccc4cccc2c4c31,inactive
8,O=C1c2ccccc2C(=O)C1c1ccc2ccccc2n1,inactive
9,COC(=O)c1ccc(C=O)cc1,inactive
10,Cc1c(N=C=O)cccc1N=C=O,inactive
11,CC1(C)CC(N=C=O)CC(C)(CN=C=O)C1 (stereo not given),inactive
12,c1ccccc1,inactive
13,O=C1CCc2ccccc2O1,inactive
14,CCCCCCCCO,inactive
15,O=C(/C=C/c1ccc(O)c(O)c1)O[C@@H](C(=O)O)[C@@H](OC(=O)/C=C/c1ccc(O)c(O)c1)C(=O)O,inactive
16,C[C@H](CCC(=O)O)[C@H]1CC[C@H]2[C@@H]3CC[C@@H]4C[C@H](O)CC[C@]4(C)[C@H]3CC[C@]12C,inactive
17,O[C@@H]([C@H](O)[C@@H](O)CBr)[C@@H](O)CBr,inactive
18,c1ccc2c(c1)[nH]c1ccccc12,inactive
19,COc1ccc(/C=C/c2cc(OC)cc(=O)o2)cc1,inactive
20,CC(C)=CCCC(C)CCO (stereo not given),inactive

row,Compound,Potency
1,S=C1NC=NC2N=CNC12 (stereo not given),inactive
2,CC1=CC(C)(C)Nc2ccccc21,inactive
3,C=CCOC(=O)c1ccccc1C(=O)OCC=C,inactive
4,c1ccc2scnc2c1,inactive
5,Cc1ccccc1C,inactive
6,O=C(O)c1ccc(O)cc1O,inactive
7,Cc1ccc([N+](=O)[O-])c(C)c1,inactive
8,C/C=C\c1ccc(OC)cc1,inactive
9,COC(=O)CCCCC(=O)OC,inactive
10,CC1=C2[C@H](/C=C(\C)C(=O)O)CC[C@@H](C)[C@H]2CC1,inactive
11,CN(C)CCCCCCN(C)C,inactive
12,COc1ccc2nc(N)sc2c1,inactive
13,CCC(O)OC(O)CC (stereo not given),inactive
14,COc1cc(/C=C/c2ccccc2)oc(=O)c1,inactive
15,C=C(C)C1CC=C(C)C(O)C1 (stereo not given),inactive
16,CCCCCCCCCCCCCC(=O)O,inactive
17,C=CC(=C)CCC=C(C)C,inactive
18,ClCCCl,inactive
19,C=Cc1ccccc1Cl,inactive
20,Clc1cc(Cl)c(Cl)c(Cl)c1Cl,inactive
